Measurements reported in PubChem BioAssay.
Active and inactive are the calls of the source.

Assays:
[1] = target: Albumin (Bos taurus) (UniProt P02769); test: compounds binding labelled BSA control protein – biochemical, small-molecule microarray, Alexa647 label, 635/667 nm fluorescence, artefact control for SMM control protein annotation, profiling panel (AID 1118); conditions: BSA-A647 binding, fluorescence 635 nm, higher = more signal;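 further: score merges 667 nm emission intensity and signal-to-noise per printed compound spot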
Albumin (Bos taurus), sequence (P02769 whole entry, looked up): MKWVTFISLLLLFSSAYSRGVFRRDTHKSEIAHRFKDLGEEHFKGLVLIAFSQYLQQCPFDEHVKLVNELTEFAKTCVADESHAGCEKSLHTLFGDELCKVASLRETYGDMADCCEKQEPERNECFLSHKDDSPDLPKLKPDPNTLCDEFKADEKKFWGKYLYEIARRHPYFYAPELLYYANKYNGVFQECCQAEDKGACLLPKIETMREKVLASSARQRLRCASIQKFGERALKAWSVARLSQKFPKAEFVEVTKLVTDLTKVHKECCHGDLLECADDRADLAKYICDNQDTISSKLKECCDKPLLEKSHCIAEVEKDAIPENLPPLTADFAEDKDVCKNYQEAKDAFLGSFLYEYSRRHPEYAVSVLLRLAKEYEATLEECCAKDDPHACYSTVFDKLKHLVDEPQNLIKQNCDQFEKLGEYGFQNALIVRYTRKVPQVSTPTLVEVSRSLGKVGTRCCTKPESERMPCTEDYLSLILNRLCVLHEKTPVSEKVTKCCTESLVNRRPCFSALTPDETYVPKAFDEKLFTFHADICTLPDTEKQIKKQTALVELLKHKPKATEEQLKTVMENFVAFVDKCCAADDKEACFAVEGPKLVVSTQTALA

[2] = probe aXIP binding to arrayed compounds – biochemical, NeuroSMM set, 635/667 nm fluorescence, primary screen (AID 1119); conditions: small-molecule microarray, higher = more signal, called active from +8 up or from −8 down;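 further: probe is the protein aXip251-270 applied at 1 µg/mL to compound-printed slides; binding of probe to printed compounds measured as 667 nm fluorescence plus signal to noise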
[3] = probe aNOTCH3 binding on compound microarray – biochemical, small-molecule microarray, 635/667 nm fluorescence, primary screen (AID 1120); conditions: higher = more signal;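 further: probe is a biotin-tagged antibody raised against NOTCH3 rather than NOTCH3 protein; score merges spot fluorescence near 667 nm with spot signal to noise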
[4] = probe aNOTCH2 binding on compound microarray – biochemical, small-molecule microarray, 635/667 nm fluorescence, primary screen (AID 1121); conditions: higher = more signal;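 further: score merges feature fluorescence read at 667 nm with its signal to noise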
[5] = target: Carbonic anhydrase 2 (Homo sapiens) (UniProt P00918); test: compounds binding carbonic anhydrase 2 – biochemical, small-molecule microarray, Alexa647-labelled CAII, profiling panel (AID 1122); conditions: CAII-A647 binding fluorescence, higher = more signal
[6] = COS7 lysate on small-molecule microarray, probe aHis, 635 nm (AID 1123); conditions: COS7 cell lysate, fluorescence, higher = more signal;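 further: z-score combines 667nm fluorescence intensity with signal-to-noise per printed compound spot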
[7] = probe aLAP1 signal on lysate-treated microarray – cell lysate, small-molecule microarray, COS7 lysate, primary screen (AID 1124); conditions: probe aLAP1, fluorescence, higher = more signal;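 further: lysate comes from COS7 cells expressing LAP1 and is applied at 0.3 µg/mL; score merges spot fluorescence near 667 nm with signal-to-noise over triplicate slides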
[8] = system: Sam68 (KHDRBS1); test: compounds binding KHDRBS1 protein – biochemical, small-molecule microarray, 635 nm fluorescence, primary screen (AID 1125); conditions: higher = more signal;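 further: score merges 667 nm channel intensity with signal to noise over triplicate slides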
[9] = system: Chordin-like protein 2 (CHRDL2); test: compounds binding chordin-like 2 – biochemical, small-molecule microarray, 635 nm fluorescence, primary screen (AID 1126); conditions: fluorescence 635 nm, higher = more signal;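 further: printed compound slides probed with Chrdl2 protein at 4 µg/mL for 1 h at 4 C; score merges 667 nm emission intensity with signal to noise over three replicate slides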
[10] = target: Concanavalin-A (Canavalia ensiformis) (UniProt P02866); test: compounds binding concanavalin A lectin – biochemical, small-molecule microarray, Alexa647 label, 635 nm, artefact control for SMM control protein annotation, primary screen (AID 1127); conditions: ConA-A647 binding fluorescence, higher = more signal;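 further: z combines 667 nm emission intensity with signal-to-noise across three replicate slides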
Concanavalin-A (Canavalia ensiformis), sequence (P02866 whole entry, looked up): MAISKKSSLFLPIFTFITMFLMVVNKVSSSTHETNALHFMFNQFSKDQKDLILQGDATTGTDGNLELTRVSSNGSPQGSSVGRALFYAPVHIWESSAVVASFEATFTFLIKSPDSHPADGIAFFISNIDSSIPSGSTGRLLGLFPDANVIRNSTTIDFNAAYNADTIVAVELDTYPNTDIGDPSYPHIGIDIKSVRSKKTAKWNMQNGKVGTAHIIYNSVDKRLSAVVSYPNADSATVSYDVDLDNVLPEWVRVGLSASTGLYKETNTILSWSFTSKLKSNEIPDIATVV

[11] = compounds binding Alexa647 anti-His antibody – biochemical, small-molecule microarray, 635 nm fluorescence, artefact control for SMM control protein annotation, primary screen (AID 1128); conditions: higher = more signal;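 further: score merges feature fluorescence with signal-to-noise for each printed compound spot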
[12] = system: Human papillomavirus type 1a E7 protein (residues 1-88); test: HPV1a E7 small-molecule binders, primary screen, biochemical, small-molecule microarray, residues 1-88, 635 nm (AID 1129); conditions: small-molecule microarray binding, fluorescence 635 nm; higher = more signal
[13] = target: Focal adhesion kinase 1 (Homo sapiens) (UniProt Q05397); test: PTK2 protein binding on printed compound slides – biochemical, small-molecule microarray, 635/667 nm fluorescence, BSA, DTT, primary screen (AID 1130); conditions: 635 nm fluorescence, higher = more signal;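 further: composite of spot emission at 667 nm and signal to noise over triplicate slides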
Focal adhesion kinase 1 (Homo sapiens), sequence (Q05397 whole entry, looked up): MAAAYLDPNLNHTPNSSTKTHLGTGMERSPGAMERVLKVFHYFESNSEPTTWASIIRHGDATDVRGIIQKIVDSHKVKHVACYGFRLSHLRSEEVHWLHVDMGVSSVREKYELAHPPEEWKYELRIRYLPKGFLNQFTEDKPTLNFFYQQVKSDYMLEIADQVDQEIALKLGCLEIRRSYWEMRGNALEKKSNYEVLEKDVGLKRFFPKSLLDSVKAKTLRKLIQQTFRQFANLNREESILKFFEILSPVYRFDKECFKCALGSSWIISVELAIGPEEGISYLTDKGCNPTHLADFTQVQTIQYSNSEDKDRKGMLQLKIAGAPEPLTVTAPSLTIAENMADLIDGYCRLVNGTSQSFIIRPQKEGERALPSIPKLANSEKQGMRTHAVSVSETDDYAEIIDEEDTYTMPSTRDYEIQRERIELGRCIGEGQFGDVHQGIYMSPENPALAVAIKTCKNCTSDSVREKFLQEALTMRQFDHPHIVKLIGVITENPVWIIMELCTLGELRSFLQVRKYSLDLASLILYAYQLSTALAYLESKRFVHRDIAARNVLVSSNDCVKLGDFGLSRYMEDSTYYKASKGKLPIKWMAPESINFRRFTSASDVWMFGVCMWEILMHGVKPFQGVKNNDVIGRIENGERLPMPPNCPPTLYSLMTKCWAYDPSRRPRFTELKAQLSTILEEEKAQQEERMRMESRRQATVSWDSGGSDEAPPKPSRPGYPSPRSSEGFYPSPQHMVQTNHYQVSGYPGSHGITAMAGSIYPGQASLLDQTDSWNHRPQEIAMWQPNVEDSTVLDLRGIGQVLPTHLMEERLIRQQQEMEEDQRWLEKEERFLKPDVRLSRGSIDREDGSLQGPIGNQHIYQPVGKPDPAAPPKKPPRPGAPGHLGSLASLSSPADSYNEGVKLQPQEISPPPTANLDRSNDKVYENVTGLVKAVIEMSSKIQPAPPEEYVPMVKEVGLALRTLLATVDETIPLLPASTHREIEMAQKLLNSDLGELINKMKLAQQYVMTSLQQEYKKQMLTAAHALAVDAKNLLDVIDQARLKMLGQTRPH

[14] = system: Fibrinogen (Alexa647-labelled); test: Alexa647-fibrinogen binding to printed small molecules – biochemical, small-molecule microarray, 635/667 nm fluorescence, artefact control for SMM control-protein annotation, profiling panel (AID 1131); conditions: fibrinogen-A647 binding fluorescence, higher = more signal;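 further: z-score merges 667 nm fluorescence with per-spot signal-to-noise over triplicate slides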
[15] = target: Follistatin (Homo sapiens) (UniProt P19883); test: FST protein binding to printed compounds – biochemical, small-molecule microarray, 635/667 nm fluorescence, primary screen (AID 1132); conditions: 635 nm fluorescence, higher = more signal
Follistatin (Homo sapiens), sequence (P19883 whole entry, looked up): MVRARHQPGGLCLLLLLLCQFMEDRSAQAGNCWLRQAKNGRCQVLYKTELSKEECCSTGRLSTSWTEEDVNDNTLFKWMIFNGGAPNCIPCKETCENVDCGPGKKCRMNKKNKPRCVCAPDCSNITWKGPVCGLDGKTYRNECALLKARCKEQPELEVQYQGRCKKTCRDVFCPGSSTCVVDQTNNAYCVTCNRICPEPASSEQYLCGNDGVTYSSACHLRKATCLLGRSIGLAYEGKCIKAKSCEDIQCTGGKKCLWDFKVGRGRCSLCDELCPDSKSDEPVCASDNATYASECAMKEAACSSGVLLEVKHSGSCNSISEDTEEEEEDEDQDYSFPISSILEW

[16] = target: Fibroblast growth factor 2 (Homo sapiens) (UniProt P09038); test: basic fibroblast growth factor binding to printed compounds – biochemical, small-molecule microarray, 635/667 nm fluorescence, primary screen (AID 1133); conditions: FGF2, fluorescence 635/667, higher = more signal
Fibroblast growth factor 2 (Homo sapiens), sequence (P09038 whole entry, looked up): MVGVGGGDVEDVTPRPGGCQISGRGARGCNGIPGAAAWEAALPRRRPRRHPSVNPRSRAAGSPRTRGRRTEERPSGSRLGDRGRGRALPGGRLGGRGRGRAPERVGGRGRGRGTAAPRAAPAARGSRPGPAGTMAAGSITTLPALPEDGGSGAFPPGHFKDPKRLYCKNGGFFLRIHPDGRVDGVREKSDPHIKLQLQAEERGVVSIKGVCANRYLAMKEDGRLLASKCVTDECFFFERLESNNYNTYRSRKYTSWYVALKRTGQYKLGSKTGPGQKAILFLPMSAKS

[17] = JC-1 mitochondrial potential readout, lung cancer cells – cell-based, A549, JC-1 fluorescence, basal, 24 h, 100 nL, profiling panel (AID 1138); conditions: higher = more signal;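 further: A549 lung adenocarcinoma cells under basal conditions with no added stimulus; test concentration not given here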
[18] = system: Lefty1; test: Lefty1 protein binding to printed compounds – biochemical, small-molecule microarray, 635/667 nm fluorescence, primary screen (AID 1139); conditions: fluorescence 635/667, higher = more signal
[19] = system: wheat germ agglutinin (Triticum aestivum), Alexa647-labelled; test: Alexa647-WGA lectin binding to printed small molecules – biochemical, small-molecule microarray, 635/667 nm fluorescence, artefact control for SMM control-protein annotation, profiling panel (AID 1140); conditions: WGA-A647 binding, 635 nm fluorescence, higher = more signal;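 further: score merges 667 nm feature emission with signal to noise over triplicate slides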
[20] = target: Luciferin 4-monooxygenase (Photinus pyralis) (UniProt P08659); test: inhibition of purified Photinus pyralis luciferase – biochemical, luminescence, purified enzyme, 2006 set, primary screen (AID 1141); conditions: purified firefly luciferase, SteadyGlo luminescence, 30 min; higher = more signal, called active from +8 up or from −8 down;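 further: cell-free assay with purified firefly luciferase at 100 ng per well in PBS; test concentration not given here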
Luciferin 4-monooxygenase (Photinus pyralis), sequence (P08659 whole entry, looked up): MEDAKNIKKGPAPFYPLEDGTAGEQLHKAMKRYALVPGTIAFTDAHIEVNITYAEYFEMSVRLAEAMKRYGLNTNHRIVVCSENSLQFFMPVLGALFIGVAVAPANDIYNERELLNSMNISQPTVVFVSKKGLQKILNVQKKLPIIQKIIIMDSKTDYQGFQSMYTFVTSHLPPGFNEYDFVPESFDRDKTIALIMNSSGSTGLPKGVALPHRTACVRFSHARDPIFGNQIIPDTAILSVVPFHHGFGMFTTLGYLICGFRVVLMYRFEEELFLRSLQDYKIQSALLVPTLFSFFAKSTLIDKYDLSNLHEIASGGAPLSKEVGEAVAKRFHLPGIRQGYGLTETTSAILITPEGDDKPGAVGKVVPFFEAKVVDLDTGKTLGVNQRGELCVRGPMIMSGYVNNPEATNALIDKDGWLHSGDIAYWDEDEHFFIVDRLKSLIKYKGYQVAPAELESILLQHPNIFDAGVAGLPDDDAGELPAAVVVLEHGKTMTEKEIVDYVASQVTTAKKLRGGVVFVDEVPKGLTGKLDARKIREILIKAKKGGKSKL

| Compound | composite z-score [1] | composite Z-score [2] | composite z-score [3] | composite z-score [4] | composite z-score [5] | composite z-score [6] | composite z-score [7] | composite z-score [8] | composite z-score [9] | composite z-score [10] | composite z-score [11] | composite z-score [12] | composite z-score [13] | composite z-score [14] | composite z-score [15] | composite z-score [16] | z-score [17] | composite z-score [18] | composite z-score [19] | z-score [20] |
| --- | --- | --- | --- | --- | --- | --- | --- | --- | --- | --- | --- | --- | --- | --- | --- | --- | --- | --- | --- | --- |
| C[C@@H](ON=C1[C@H]2CCn3c(=O)n(-c4ccccc4)c(=O)n3[C@H]2[C@H](O)[C@@H]2O[C@H]12)c1cn([C@@H]2COC[C@H]2O)nn1 | -0.244 | -0.419 (inactive) | 0.0159 | -0.0938 | 0.134 | -0.282 | 0.211 | 0.509 | 0.534 | 0.459 | -0.0522 | 0.619 | 0.0584 | 0.544 | 0.414 | 0.433 | -0.339 | 0.691 | 0.0978 | 0.704 (inactive) |
| COC(=O)[C@H](C)NC(=O)CCC1CC(OC(=O)NCc2ccc3c(c2)OCO3)CC2(CCCC(COC(=O)NCC3CCCCC3)O2)O1 (stereo not given in full) | 0.569 | -0.0882 (inactive) | -0.0111 | -0.0947 | 0.234 | 1.19 | -0.111 | 1.29 | 0.435 | 1.05 | 0.807 | 1.16 | 0.408 | 0.52 | 0.533 | 0.77 | -0.00341 | 0.97 | 0.723 | 1.16 (inactive) |
| O=c1n(Cc2cc3c(cc2Cl)OCO3)c(=O)n2n1CC[C@@H]1C(=NOC[C@@H](O)COCc3ccco3)[C@H]3O[C@H]3[C@@H](O)[C@@H]12 | -0.0922 | -0.263 (inactive) | -0.0841 | -0.0974 | 0.351 | -0.0175 | 0.0735 | 0.175 | 0.57 | 0.392 | 0.0465 | 0.642 | -0.0676 | 0.354 | 0.568 | 0.546 | -0.15 | 0.414 | 0.004 | -0.357 (inactive) |
| CC[C@@H](c1ccccc1)n1c(=O)n2n(c1=O)[C@H]1[C@H](O)[C@@H]3O[C@@H]3C(=NOC[C@@H](O)COCc3ccco3)[C@H]1CC2 | -0.368 | 0.615 (inactive) | -0.232 | -0.133 | 0.04 | -0.997 | -0.955 | -0.758 | 0.726 | -0.757 | -0.74 | -0.629 | 0.587 | -1.9 | 0.361 | 0.167 | -0.0823 | 0.389 | 0.534 | -0.47 (inactive) |
| CO[C@@H]1COC(=O)CC=C[C@@H](C)[C@H](OC)COC(=O)[C@@H](C)COC(=O)CC=C[C@H]1C | -0.797 | 0.0068 (inactive) | -0.055 | -0.124 | -0.679 | -0.824 | -0.0936 | -0.983 | 1.47 | -0.423 | -0.227 | -1.38 | -0.482 | -1.39 | 1.18 | 0.867 | 1.2 | 1.24 | -0.839 | -0.798 (inactive) |
| CC(CCN1CCc2nc(-c3ccccc3)c(-c3ccccc3)cc2C1)=NOC[C@@H](O)[C@H]1O[C@@H]2OC(C)(C)O[C@@H]2[C@H]1O | 0.535 | 0.42 (inactive) | -0.051 | -0.0291 | 0.0181 | 1 | 0.608 | 1.13 | 0.507 | 0.696 | 0.107 | 0.94 | 0.182 | 0.925 | 0.521 | 0.409 | 2.07 | 1.07 | 0.393 | -0.116 (inactive) |
| C#CCCCON=C1[C@H]2CCn3c(=O)n(C)c(=O)n3[C@H]2[C@H](O)[C@@H]2O[C@H]12 | -0.213 | -0.496 (inactive) | -0.0304 | -0.169 | -0.053 | 0.0971 | 0.723 | 0.406 | 0.833 | 0.543 | 0.196 | 0.746 | -0.103 | 0.615 | 0.72 | 0.916 | 1 | 0.363 | -0.0602 | -1.25 (inactive) |
| CC(C)CON=C1C[C@@H](O)[C@@H](O)[C@@H]2[C@@H]3C(=O)N(C4CCCCC4)C(=O)[C@@H]3CC[C@H]12 | 0.536 | -0.409 (inactive) | 0.0021 | -0.125 | 0.445 | 0.84 | 0.606 | 1.3 | 0.25 | 1.11 | 0.55 | 0.666 | 0.005 | 0.657 | 0.346 | 0.781 | 0.246 | 0.837 | 0.812 | -0.266 (inactive) |
| CCOC(=O)NN=C1C[C@@H](O)[C@@H](O)[C@@H]2[C@@H]3C(=O)N(c4cccc(Oc5ccccc5)c4)C(=O)[C@@H]3CC[C@@H]12 | 0.736 | -0.147 (inactive) | -0.152 | -0.167 | 0.58 | 0.263 | 0.142 | -0.114 | -0.0646 | -0.245 | -0.103 | 0.45 | 0.0767 | 0.681 | -0.445 | -0.248 | -0.44 | -0.318 | 0.327 | 0.607 (inactive) |
| CON=C[C@@H](NS(=O)(=O)c1ccc(C)cc1)[C@H](C)C=CCC(=O)OC | -0.625 | -0.722 (inactive) | -0.0173 | -0.14 | -0.374 | 0.0154 | 0.22 | -1.35 | 1.26 | -0.0082 | 0.4 | -1.15 | 0.438 | -0.717 | 0.718 | 0.747 | 0.764 | 0.585 | -0.35 | -0.42 (inactive) |
